Experimental data: PubChem BioAssay
Where “and” joins values, the source holds several entries; their conditions need not be identical. Equal values may be shown once. Calls of active or inactive are those of the source.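 Rule for the calls, unless noted: active = compounds whose cell count with miR-34 switched on is under 0.7 times the count with it off; inactive = the rest.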

Experiments:
[1] = BT084 cell growth, single and combined drugs, ICGC_MB145, cisplatin and BGB IC40 combos (AID 1671461); details: BT084 medulloblastoma cells, drug combinations, stronger effect = higher value;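 note: cells exposed to drugs for 96 hours; 0% = vehicle DMSO and 100% = high DMSO full killing control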
[2] = RCMB18 cell growth, single agent and combined, cisplatin and BGB IC40 combos (AID 1671462; in the data active = inhibition above about 80%;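 note: cells exposed to compound for four days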); details: RCMB18 medulloblastoma cells, stronger effect = higher value
[3] = CRL1545 cell growth, single agent and combined, cisplatin and BGB IC20 combos (AID 1671464; in the data active = inhibition above about 80%;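 note: cells exposed to compound for 96 hours before readout; 0% = vehicle DMSO and 100% = high DMSO killing control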); details: CRL1545 osteosarcoma cells, stronger effect = higher value
[4] = compounds altering viability of human ES cells (AID 493140; call rule not given here;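 note: cells exposed to compounds for four days before counting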); details: human embryonic stem cell survival screen; stronger effect = higher value
[5] = P. berghei load reduction in hepatocytes – cell-based, HepG2, luciferase luminescence, HepG2 viability, primary screen (AID 624349; in the data active = parasite load remaining mostly below about 12%, no sharp cut-off; inactive = mostly above about 10%;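 note: 100% = mean of DMSO negative control wells on the same plate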); details: P. berghei liver stage in HepG2, luciferase luminescence, concentration not given here; parasite load remaining: stronger effect = lower value; viability: measured here: HepG2 viability without parasites
[6] = viability loss with induced miR-34 in A549 – imaging, A549 dox-inducible miR-34, nuclei and caspase counts, primary screen (AID 1347080); details: A549 miR-34 inducible, Hoechst nuclei count, 48 h
[7] = MELAS cybrid and Rieske KO viability enhancers – cell-based, MELAS cybrids, Rieske KO mouse fibroblasts, CellTiter-Glo, primary screen (AID 1508586;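 active = mean z-score across replicates of 1.96 or higher in either the MELAS or the Rieske mutant cell line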;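 note: z relative to plate mean and SD of compound and empty wells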); details: low glucose
[8] = stronger effect = lower value, cell number ratio, induced over uninduced
[9] = measured here: relative caspase fold change +Dox/-Dox
[10] = measured here: total cells with miR-34 induction, stronger effect = lower value
[11] = measured here: total cells without miR-34 induction
[12] = MELAS cybrid survival, CellTiter-Glo 48 h, stronger effect = higher value
[13] = Rieske KO mouse fibroblast survival, CellTiter-Glo 72 h

## COc1ccc(CC(N)C(=O)NC2C(CO)OC(n3cnc4c(N(C)C)ncnc43)C2O)cc1 (centres undefined)
[1]; cisplatin combination, at 0.5 µM
  inhibition: 43% and 48.9%
[1]; cisplatin combination, at 5 µM
  inhibition: 88.5% and 94%
[1]; measured here: BGB IC40 combination 0.05 uM, at 0.05 µM
  inhibition: -4.12% and 46.7%
[1]; single agent, at 5 µM
  inhibition: 105% and 104%
[2]; at 0.5 µM
  inhibition: 33.4% (inactive) and 51.8% (inactive)
[2]; cisplatin combo, at 5 µM
  inhibition: 76% and 95.5%
[2]; measured here: BGB IC40 combination, at 0.05 µM
  inhibition: -32% and 8.46%
[2]; measured here: combination with cisplatin, at 0.5 µM
  inhibition: 49.2% and 73.8%
[2]; single agent, at 5 µM
  inhibition: 95.9% and 95.4%
[3]; at 0.5 µM
  inhibition: 86.2% (active) and 95.7% (active)
[3]; measured here: with BGB IC20 combination, at 0.5 µM
  inhibition: 92.5% and 96.5%
[3]; measured here: with cisplatin IC20 combination, at 0.5 µM
  inhibition: 82.6% and 95.3%
[3]; single agent, at 0.05 µM
  inhibition: -45.7% and -4%
[3]; single agent, at 5 µM
  inhibition: 100% and 99.7%

## CC(C)(C)NCC(O)COc1ccccc1C1CCCC1 (centres undefined)
[4]
  survival: 4.5 (inactive)
[5]
  parasite load remaining: 64.8% (inactive)
  viability: 78.7%
[6]; [8]
  fold change: 0.898 (inactive)
[6]; [9]
  fold change: 0.683
[6]; [10]
  cell count: 7970
[6]; [11]
  cell count: 8880
[7]; [12]
  z-score: -0.603 (inactive)
[7]; [13]
  z-score: -0.983

## CC[N+](CC)(CC)CCC(O)(c1ccccc1)C1CCCCC1 (centres undefined)
[4]
  survival: 3.08 (inactive)
[5]
  parasite load remaining: 97.4% (inactive)
  viability: 92.1%
[6]; [8]
  fold change: 0.878 (inactive)
[6]; [9]
  fold change: 0.741
[6]; [10]
  cell count: 8200
[6]; [11]
  cell count: 9350
[7]; [12]
  z-score: -0.675 (inactive)
[7]; [13]
  z-score: -0.626

## CO[C@@]1(NC(=O)[C@H](C(=O)O)c2ccc(O)cc2)C(=O)N2C(C(=O)O)=C(CSc3nnnn3C)CO[C@@H]21
[5]
  parasite load remaining: 81.8% (inactive)
  viability: 98.4%
[6]; [8]
  fold change: 0.861 (inactive)
[6]; [9]
  fold change: 1.17
[6]; [10]
  cell count: 8980
[6]; [11]
  cell count: 10400
[7]; [12]
  z-score: 0.452 (inactive)
[7]; [13]
  z-score: -0.352

## CCC(=O)OCC(=O)C1(OC(=O)CC)[C@H](C)C[C@H]2[C@H]3[C@H]([C@@H](O)C[C@@]21C)[C@@]1(C)C=CC(=O)C=C1C[C@H]3Cl (some centres undefined)
[4]
  survival: 4.33 (inactive)
[5]
  parasite load remaining: 104% (inactive)
  viability: 97.3%
[6]; [8]
  fold change: 0.785 (inactive)
[6]; [9]
  fold change: 1.32
[6]; [10]
  cell count: 6260
[6]; [11]
  cell count: 7980
[7]; [12]
  z-score: 0.535 (inactive)
[7]; [13]
  z-score: 0.903

## C[C@@H]1C[C@H]2[C@@H]3C[C@H](F)C4=CC(=O)C=C[C@]4(C)[C@@]3(Cl)[C@@H](O)C[C@]2(C)[C@H]1C(=O)COC(=O)C(C)(C)C
[4]
  survival: 4.25 (inactive)
[5]
  parasite load remaining: 85.6% (inactive)
  viability: 86.4%
[6]; [8]
  fold change: 0.917 (inactive)
[6]; [9]
  fold change: 0.704
[6]; [10]
  cell count: 6960
[6]; [11]
  cell count: 7580
[7]; [12]
  z-score: -0.991 (inactive)
[7]; [13]
  z-score: -0.15

## Cc1cc(C=Cc2ccc3cc(N(C)C)ccc3[n+]2C)c(C)n1-c1ccccc1
[4]
  survival: 2.17 (inactive)
[5]
  parasite load remaining: 0.11% (inactive)
  viability: 48.8%
[6]; [8]
  fold change: 1.3 (inactive)
[6]; [9]
  fold change: 1.04
[6]; [10]
  cell count: 2390
[6]; [11]
  cell count: 1840
[7]; [12]
  z-score: 0.882 (inactive)
[7]; [13]
  z-score: 0.984

## CC(=O)Nc1c(I)c(C(=O)N[C@H]2C(O)O[C@H](CO)[C@@H](O)[C@@H]2O)c(I)c(N(C)C(C)=O)c1I (some centres undefined)
[5]
  parasite load remaining: 113% (inactive)
  viability: 109%
[6]; [8]
  fold change: 0.901 (inactive)
[6]; [9]
  fold change: 1.22
[6]; [10]
  cell count: 9390
[6]; [11]
  cell count: 10400
[7]; [12]
  z-score: 0.559 (inactive)
[7]; [13]
  z-score: 0.37

## CN[C@H](CC(C)C)C(=O)N[C@H]1C(=O)N[C@@H](CC(N)=O)C(=O)N[C@H]2C(=O)N[C@H]3C(=O)N[C@H](C(=O)N[C@H](C(=O)O)c4cc(O)cc(O)c4-c4cc3ccc4O)[C@H](O)c3ccc(c(Cl)c3)Oc3cc2cc(c3O[C@@H]2OC(CO)[C@@H](O)[C@H](O)[C@H]2O[C@H]2C[C@](C)(N)[C@H](O)[C@H](C)O2)Oc2ccc(cc2Cl)[C@H]1O (some centres undefined)
[5]
  parasite load remaining: 59.3% (inactive)
  viability: 113%
[6]; [8]
  fold change: 0.843 (inactive)
[6]; [9]
  fold change: 1.57
[6]; [10]
  cell count: 8980
[6]; [11]
  cell count: 10700
[7]; [12]
  z-score: -0.371 (inactive)
[7]; [13]
  z-score: -0.181

## Cc1c(Cl)cccc1Nc1ncccc1C(=O)O
[5]
  parasite load remaining: 71.2% (inactive)
  viability: 70.4%
[6]; [8]
  fold change: 0.943 (inactive)
[6]; [9]
  fold change: 0.763
[6]; [10]
  cell count: 9020
[6]; [11]
  cell count: 9560
[7]; [12]
  z-score: 0.72 (inactive)
[7]; [13]
  z-score: 0.0323

## CC1(C)S[C@@H]2[C@H](NC(=O)C(C(=O)O)c3ccsc3)C(=O)N2[C@H]1C(=O)O (some centres undefined)
[5]
  parasite load remaining: 73.9% (inactive)
  viability: 69.2%
[6]; [8]
  fold change: 0.946 (inactive)
[6]; [9]
  fold change: 0.678
[6]; [10]
  cell count: 9480
[6]; [11]
  cell count: 10000
[7]; [12]
  z-score: 0.609 (inactive)
[7]; [13]
  z-score: 0.365
